Screening results as filed in PubChem.
ERa coact inh = ERα–SRC-1 coactivator interaction inhibitors, primary screen, biochemical, TR-FRET, ERα LBD, estradiol-bound. 1.7% of 86,000 active. TR-FRET ER-alpha LBD / SRC-1 peptide. Estrogen receptor (Homo sapiens), P03372. inhibition, % at 25.6 µM; in the data active = inhibition above about 50%;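 also: 0% = receptor plus peptide control and 100% = peptide only without receptor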
Target sequence (P03372 whole entry, looked up, the tested form may be a part): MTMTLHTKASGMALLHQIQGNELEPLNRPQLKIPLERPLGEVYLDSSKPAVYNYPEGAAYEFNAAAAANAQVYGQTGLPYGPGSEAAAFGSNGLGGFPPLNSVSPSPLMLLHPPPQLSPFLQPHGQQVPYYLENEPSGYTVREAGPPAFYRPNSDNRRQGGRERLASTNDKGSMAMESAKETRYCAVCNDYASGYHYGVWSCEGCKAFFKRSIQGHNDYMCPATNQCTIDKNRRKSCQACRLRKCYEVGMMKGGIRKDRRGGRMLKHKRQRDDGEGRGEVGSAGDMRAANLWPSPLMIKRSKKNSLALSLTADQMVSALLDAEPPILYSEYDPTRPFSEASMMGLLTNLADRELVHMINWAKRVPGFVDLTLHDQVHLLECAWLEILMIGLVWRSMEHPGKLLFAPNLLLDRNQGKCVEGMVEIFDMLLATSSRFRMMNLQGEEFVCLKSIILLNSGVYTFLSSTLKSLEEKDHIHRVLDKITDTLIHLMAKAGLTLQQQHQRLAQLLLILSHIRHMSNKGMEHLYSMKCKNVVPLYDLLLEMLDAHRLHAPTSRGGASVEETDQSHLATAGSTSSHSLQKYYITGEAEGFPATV
Smad3 FoxH1 inh = Smad3/FoxH1 peptide binding inhibitors, primary screen, biochemical, TR-FRET; inhibition, % at 25 µM; Mothers against decapentaplegic homolog 3 (Homo sapiens), P84022; TR-FRET Smad3/Dy647-FoxH1 peptide binding, europium anti-His; 0.29% of 88,000 active;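 active = compounds that reduce the energy-transfer binding signal between the protein and its labelled peptide by more than half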;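 also: 0% = Smad3 plus labelled peptide maximal FRET and 100% = peptide-only background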
ERb coact inh = inhibitors of ERβ-SRC1 coactivator interaction, primary screen, biochemical, TR-FRET, ERβ LBD, SRC-1 peptide | 1.3% of 86,000 active | TR-FRET ER-beta LBD / SRC1-Cy5 peptide binding; receptor agonist-loaded with 1 µM estradiol | Estrogen receptor beta (Homo sapiens), Q92731 | inhibition, % at 25.6 µM;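 active = compounds whose percent inhibition of the receptor-coactivator binding signal exceeds about 50% in the single-dose screen, limit read from the data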;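 also: 0% = receptor plus peptide wells without compound and 100% = peptide-only wells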
ERa SRC1 pot = enhancers of ERα–SRC-1 coactivator binding, primary screen, biochemical, TR-FRET, ERα LBD, low estradiol; Estrogen receptor (Homo sapiens), P03372; TR-FRET ERalpha-LBD/SRC-Cy5 coactivator binding, 2 h; 100 = basal binding, no effect; coactivator binding (% of control), % at 25.6 µM; 1.3% of 86,000 active; AID 639, 2007; in the data active = activity above about 200%;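 also: binding measured in presence of low estradiol as agonist stimulus; 0% = peptide alone without receptor and 100% = receptor with peptide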
Numbers without * were called inactive; [ ] = another dose, or the depositor's remark. A selection: hits, their analogues and other compounds. The true share with any hit is near 3.7%.

Cc1cccc2c1Oc1ccccc1[C@H]2NC(=O)c1ccc([N+](=O)[O-])cc1 was read as Smad3 FoxH1 inh 8.
For CCOC(=O)N1CCC(N2C(=O)c3ccccc3C2Nc2c(C)cccc2C)CC1 (stereo unspecified) the results were ERa coact inh -1, Smad3 FoxH1 inh 10, ERb coact inh 11 and ERa SRC1 pot 112.
COc1ccc(-c2n[nH]c(C(F)(F)F)c2-c2cc3ccccc3o2)c(O)c1 was read as ERa coact inh 1, Smad3 FoxH1 inh 5, ERb coact inh 6 and ERa SRC1 pot 239*.
Screening C[C@@]1(CO)[C@H](O)CC[C@]2(C)[C@@H]1CC[C@H]1C[C@H]3C[C@]12CC[C@@]3(O)COC(=O)CN returned Smad3 FoxH1 inh -3.
Screening Cc1ccc(-c2nnc(CSc3nc4cc5c(cc4cc3C)OCO5)o2)cc1 returned ERa coact inh 77*[fluorescence artefact?], Smad3 FoxH1 inh 2, ERb coact inh 60* and ERa SRC1 pot 206*[fluorescence artefact?].
`O=C(Nc1nnc(-c2ccco2)s1)C1CCN(S(=O)(=O)c2ccc(Cl)cc2)CC1` gave ERa coact inh 11, Smad3 FoxH1 inh 0, ERb coact inh 8 and ERa SRC1 pot 410*[fluorescence artefact?].
Cc1ccc(CSCCNC(=O)c2ccc(Cl)c(S(=O)(=O)N3CCOCC3)c2)cc1 was read as ERa coact inh 6, Smad3 FoxH1 inh -2, ERb coact inh 0 and ERa SRC1 pot 109.
C=CCn1c(SCC(=O)Nc2ccc3c(c2)OCO3)nc2ccccc2c1=O was read as ERa coact inh -1, Smad3 FoxH1 inh 6, ERb coact inh 98*[fluorescence artefact?] and ERa SRC1 pot 105.
CCn1c(SCC(=O)N2CCOCC2)nc2oc3c(Cl)cc(Cl)cc3c(=O)c2c1=O was read as ERa coact inh 65*[fluorescence artefact?], Smad3 FoxH1 inh 3, ERb coact inh 52* and ERa SRC1 pot 64.
For CCCSc1nc2c(c(=O)[nH]c(=O)n2C)n1Cc1ccc(C)cc1 the results were ERa coact inh 67*[fluorescence artefact?], Smad3 FoxH1 inh 9, ERb coact inh 33 and ERa SRC1 pot 119.
For Cc1ccc(-c2csc3ncnc(N4CCN(C(=O)c5ccccc5)CC4)c23)cc1 the results were ERa coact inh 19, Smad3 FoxH1 inh -4, ERb coact inh 17 and ERa SRC1 pot 77.
Screening NS(=O)(=O)c1ccc(N=Nc2c[nH]c(=O)c(O)c2)cc1 returned Smad3 FoxH1 inh 78*.
For COc1cccc(C(=O)N2CCN(S(C)(=O)=O)CC2)c1 the results were ERa coact inh -1, Smad3 FoxH1 inh 3, ERb coact inh -3 and ERa SRC1 pot 97.
For CC1CCN(c2nc3ccc(C(=O)N4CCN(Cc5ccc6c(c5)OCO6)CC4)cc3s2)CC1 the results were ERa coact inh 11, Smad3 FoxH1 inh -10, ERb coact inh 36 and ERa SRC1 pot 85.
`COc1ccc(CN2C(=O)c3cccnc3C2O)cc1` (stereo unspecified) gave ERa coact inh -5, Smad3 FoxH1 inh 10, ERb coact inh 8 and ERa SRC1 pot 394*[fluorescence artefact?].
Screening Cc1ccc(-n2c(=O)c3sccc3n(CC(=O)NCc3ccco3)c2=O)cc1 returned ERa coact inh -6, Smad3 FoxH1 inh 2, ERb coact inh -6 and ERa SRC1 pot 119.
`O=C(O)CC1Sc2ccccc2NC1=O` (stereo unspecified) gave ERa coact inh -38, Smad3 FoxH1 inh 6, ERb coact inh 15 and ERa SRC1 pot 75.
Screening CC(C)N(Cc1ccccc1)S(=O)(=O)c1n[nH]c(C(C)(C)C)n1 returned Smad3 FoxH1 inh 13.
For O=C(CSc1nc(Nc2ccccc2)nc(N2CCOCC2)n1)N1CCc2ccccc21 the results were ERa coact inh 19, Smad3 FoxH1 inh 2, ERb coact inh 4 and ERa SRC1 pot 209*.
C[N@@+]1(CCC(=O)c2ccccc2)CC[C@H]2CC[C@H](C2)C1 was read as Smad3 FoxH1 inh -64.
Cc1ccc(CC(=O)Nc2ccccc2N2CCOCC2)cc1C was read as ERa coact inh -6, Smad3 FoxH1 inh -16, ERb coact inh -1 and ERa SRC1 pot 101.
Screening NS(=O)(=O)c1cc2c(cc1Cl)N[C@H](Cc1ccccc1)NS2(=O)=O returned Smad3 FoxH1 inh 14.
CCOCC(=O)Nc1nc2ccc(OC)cc2s1 was read as ERa coact inh -13, Smad3 FoxH1 inh 5, ERb coact inh -8 and ERa SRC1 pot 117.
For COc1ccc(OC)c(NC(=O)c2cc(-c3ccc(C)cc3O)n[nH]2)c1 the results were ERa coact inh 70*, Smad3 FoxH1 inh -7, ERb coact inh 40 and ERa SRC1 pot 120.
Screening CCOC(=O)c1c(NC(=O)CSc2nnc(-c3ccccc3)o2)sc(C(C)=O)c1C returned ERa coact inh -6, Smad3 FoxH1 inh 6, ERb coact inh -7 and ERa SRC1 pot 319*.
CC(C)c1nnc(NC(=O)CCC(=O)NCC2CCCO2)s1 (stereo unspecified) was read as ERa coact inh -1, Smad3 FoxH1 inh -1, ERb coact inh -2 and ERa SRC1 pot 113.
`Cn1c(=O)c2c(nc(SCCN3CCOCC3)n2Cc2ccccc2Cl)n(C)c1=O` gave ERa coact inh 3, Smad3 FoxH1 inh -1, ERb coact inh -14 and ERa SRC1 pot 104.
For O=C(O)c1ccccc1/C=N/N=C1c2ccccc2-c2ccccc21 the results were Smad3 FoxH1 inh 62*.
CC(=O)Nc1ccc(N=Cc2nc(-c3ccc(C)cc3)oc2O)cc1 was read as ERa coact inh 81*, Smad3 FoxH1 inh 37, ERb coact inh 51* and ERa SRC1 pot 61.
C=CCc1cccc2cc(C(=O)NCc3cccnc3)c(=O)oc12 was read as ERa coact inh 81*[fluorescence artefact?], Smad3 FoxH1 inh 8, ERb coact inh 44 and ERa SRC1 pot 65.
Screening CSc1nc(N(CCO)CCO)c2sc3nc(-c4ccco4)c4c(c3c2n1)CCC4 returned ERa coact inh 81*[fluorescence artefact?], Smad3 FoxH1 inh 32, ERb coact inh 83*[fluorescence artefact?] and ERa SRC1 pot 52.
For NCS(=O)(=O)O the results were Smad3 FoxH1 inh -1.
For S=C1SCN(C2CCCCCCCCCCC2)CN1C1CCCCCCCCCCC1 the results were Smad3 FoxH1 inh 9.
COc1cc(NC(=O)COc2ccc(-n3cnnn3)cc2)c(OC)cc1Cl was read as ERa coact inh 77*, Smad3 FoxH1 inh 23, ERb coact inh 67*[fluorescence artefact?] and ERa SRC1 pot 44.
For COc1nc(-c2ccc(Cl)cc2)ccc1-c1noc(-c2ccco2)n1 the results were ERa coact inh 30, Smad3 FoxH1 inh 0, ERb coact inh 32 and ERa SRC1 pot 376*.
